Reference: ChEMBL document CHEMBL3433997, “St. Jude Leishmania screening dataset” (2016)

Assays:
Type in all cases: functional
[1] = biological target: Solute carrier family 2, facilitated glucose transporter member 1 (Homo sapiens) (UniProt P11166); experiment: ST_JUDE_LEISH: Cytotoxicity at 2uM final concentration against transgenic Leishmania Mexicana promastigotes LmGLUT1 that are glucose transport deficient and complemented with the human glucose transporter GLUT1. Activity is measured by DNA content using SYBR green in vitro
[2] = biological target: Hexose transporter 1 (Plasmodium falciparum) (UniProt O97467); experiment: ST_JUDE_LEISH: Cytotoxicity at 2uM final concentration against transgenic Leishmania Mexicana promastigotes LmPfHT that are glucose transport deficient and complemented with the Plasmodium falciparum hexose transporter. Activity is measured by DNA content using SYBR green in vitro
[3] = biological target: Glucose transporter (Leishmania mexicana) (UniProt O61059); experiment: ST_JUDE_LEISH: Cytotoxicity at 2uM final concentration against transgenic Leishmania Mexicana promastigotes LmGT2 that are glucose transport deficient and complemented with the L. Mexicana glucose transporter 2. Activity is measured by DNA content using SYBR green in vitro

Sequence of Solute carrier family 2, facilitated glucose transporter member 1 (Homo sapiens) (P11166 whole entry): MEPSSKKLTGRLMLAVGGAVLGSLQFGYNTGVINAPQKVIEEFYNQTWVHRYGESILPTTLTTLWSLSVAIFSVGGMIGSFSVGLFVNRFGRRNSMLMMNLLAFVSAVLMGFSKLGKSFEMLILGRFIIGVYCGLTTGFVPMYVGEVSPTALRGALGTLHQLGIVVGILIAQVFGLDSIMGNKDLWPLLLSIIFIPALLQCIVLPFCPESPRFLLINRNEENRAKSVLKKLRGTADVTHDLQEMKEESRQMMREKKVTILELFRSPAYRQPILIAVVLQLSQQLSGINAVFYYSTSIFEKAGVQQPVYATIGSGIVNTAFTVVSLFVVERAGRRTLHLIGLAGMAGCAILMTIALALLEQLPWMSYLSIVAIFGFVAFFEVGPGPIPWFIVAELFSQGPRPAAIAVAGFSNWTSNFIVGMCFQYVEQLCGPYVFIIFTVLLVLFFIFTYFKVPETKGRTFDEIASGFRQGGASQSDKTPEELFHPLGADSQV

Structure (SMILES) | inhibition [1] | inhibition [2] | inhibition [3]
COc1cc(NCCCNC(=O)c2cc3c(Cl)cc(Cl)cc3[nH]2)nc2ccccc12 | 2.04% | 6.51% | 0.77%
Cc1ccc(-c2noc(COc3ccccc3C(=O)NC3CCCC3)n2)cc1 | 3.88% | 6.24% | 6.15%
Cc1ccc(C(C)C)c(Oc2ccc3nc(N)nc(N)c3c2)c1 | 13.2% | 8.97% | 5.01%
Cc1cc(N[C@@H](CC(C)C)C(=O)NCCCOC(C)C)nc(NCCc2ccc(F)cc2)n1 | 2.71% | 1.92% | 0.62%
COc1ccc2nccc([C@@H](O)CN3CCC(NC(=O)c4ccc(Cl)c([N+](=O)[O-])c4)CC3)c2c1 | 13.3% | 8.44% | 0%
O=C(c1cccc(-c2noc(C(F)(F)F)n2)c1)N1CCN(c2nsc3ccccc23)CC1 | -0.16% | -1.92% | -1.66%
Cc1c(-c2cccc(Br)c2)[nH]c2nc(N)nc(N)c12 | 1.29% | 2.55% | 0.97%
C[C@H](Cc1ccc(OCCCCCCOc2ccc(C[C@@H](C)N[C@H](C)c3ccccc3)cc2)cc1)NC[C@H](O)c1cccc(Cl)c1 | 106% | 94% | 82.4%
Cc1ccc(-n2c(=O)c3cccnc3n2CC(=O)Nc2cccc(C)c2C)cc1 | 8.07% | 5.98% | 7.74%
O=[N+]([O-])c1ccccc1/C=N/Nc1ccnc2cc(Cl)ccc12 | 4.36% | 4.22% | 3.41%
Clc1cc(Nc2ccnc3ccc(Br)cc23)ccc1Oc1ccc(Cl)c2ccccc12 | 3.45% | 3.8% | 2.81%
Cc1noc(C)c1-c1cccc(CNCc2ccc(-c3ccc(-c4nc5cccc(C)c5[nH]4)cc3)cc2)c1 | 2.03% | 0.15% | -0.62%
COc1cc2nc(NCCn3cccn3)nc(NCCc3ccccc3)c2cc1OC | 7.22% | 3.02% | 6.96%
Cc1cccc(-n2nc(C)c3c2NC(=O)CC3C(=O)c2ccc(Cl)s2)c1 (configuration not stated) | 1.99% | 4.4% | 2.73%
N#Cc1cccc(-c2nc(NCc3cccc(C(F)(F)F)c3)nn2-c2cccc(C(F)(F)F)c2)c1 | 1.68% | -0.35% | -0.56%
COc1ccc2[nH]c(C)cc(=NN=Cc3cc(OC)c(OC)cc3OC)c2c1 | 5.42% | 5.13% | 6.18%
C=CCn1c(Sc2ccc(C#N)c([N+](=O)[O-])c2)nnc1-c1ccc(OC)cc1 | 4.25% | 6.95% | 3.25%
O=C(Nc1cccc([N+](=O)[O-])c1)N(Cc1ccc(Cl)c(Cl)c1)C1CCNCC1 | 5.08% | 3.21% | 3.8%
COc1ccc(-c2nc(NC(=O)CS(=O)(=O)c3ccccc3)sc2C)cc1 | 8.8% | 4.92% | 1.25%
Cc1cc(NCCC(=O)NCCOc2ccccc2)nc(Nc2ccccc2)n1 | 5.24% | 4.64% | 0.05%
Cc1ccc(Cn2cnc(N3CC(C)NC(C)C3)cc2=O)cc1NC(=O)Nc1ccc(-c2ccccc2)cc1 (configuration not stated) | -0.2% | -0.46% | -0.19%
CC(C)(C)c1ccc(C(=O)Nc2ccc(NC(=O)c3ccc([N+](=O)[O-])o3)cc2)cc1 | 3.39% | 4.22% | 1.76%
Nc1cccc(CNCc2cccc(-c3ccc(-c4nc5ccccc5[nH]4)cc3)c2)c1 | -1.29% | -0.89% | -0.37%

Structure (SMILES) | inhibition [1] | inhibition [2] | inhibition [3]
CCc1cn(CCCOC)c2ccc(C(=O)N[C@@H](Cc3ccccc3)[C@H](O)CNCc3cccc(C(F)(F)F)c3)cc12 | 3.43% | 2.52% | 2.24%
O=C(Nc1cccc(-c2cccc(-c3nc4cc(C(F)(F)F)ccc4[nH]3)c2)c1)Nc1ccc(F)c(F)c1F | -0.38% | -0.91% | 0.55%
CCc1c(CCNCCCC(C)CCNCCc2ccc(OC)c(OC)c2CC)ccc(OC)c1OC (configuration not stated) | 1.96% | 4.93% | 1.22%
CCCNCc1ccc(-c2ccc(CN(CCOC)C(=O)c3ccc([N+](=O)[O-])c(C)c3)cc2)nc1 | 3.77% | 1.8% | 1.19%
O=S(=O)(NCCN1CCCC1)c1cccc(-c2ccccc2CNC2Cc3ccccc3C2)c1 | 60.1% | 16% | 10.6%
CN1CCC(Oc2ccc(CN3CC[C@H](NC(=O)c4cc(F)cc(F)c4)C3)c3ccccc23)C1 (some centres not stated) | 7.53% | 1.81% | 3.76%
CCCc1cc(=O)[nH]c(-n2nc(C)cc2NC(=O)c2cc3ccccc3o2)n1 | 12.6% | 13.1% | 4.77%
O=C1CN(C(=O)CCC2CCCC2)C(c2ccc(F)cc2)c2cc(F)ccc2N1 (configuration not stated) | 5.81% | 3.45% | 0.37%
OC1CCCN(Cc2ccc(-c3cccc(-c4nc5ccccc5[nH]4)c3)cc2)C1 (configuration not stated) | 2.79% | 1.57% | 2.79%
CN(c1ccccc1)c1ccnc(NC(=N)Nc2ccc(Cl)cc2)n1 | 5.16% | 5.4% | 5.1%
COC1CCC(C(=O)Nc2ccc(-c3cccc(-c4nc5cc(C(F)(F)F)ccc5[nH]4)c3)cc2)CC1 (configuration not stated) | 0.64% | -0.27% | 0.65%
CCc1c(C)nc(-n2nc(C)cc2NC(=O)C(CC)c2ccccc2)[nH]c1=O (configuration not stated) | 18.6% | 7.02% | -2.05%
Nc1cccc(CNCc2cccc(-c3ccc(-c4nc5cc(C(F)(F)F)ccc5[nH]4)cc3)c2)c1 | 4.8% | 6.83% | 3.77%
Cc1cc(NCc2ccccc2)nc(NCc2ccccc2)n1 | 11.8% | 5.78% | 4.43%
CCn1c(-c2nonc2N)nc2cnc(Oc3cccc(NC(=O)c4ccc(OCCN5CCCC5)cc4)c3)cc21 | 7.41% | 9.98% | 7.84%
Cc1cccc2nc(-c3ccc(-c4ccc(NC(=O)C(C)CN5CCN(C)CC5)cc4)s3)[nH]c12 (configuration not stated) | 3.39% | 3.1% | 2.29%
COc1ccc2nccc([C@@H](O)CN3CCC(NC(=O)/C=C/c4cccc(C)c4)CC3)c2c1 | 11% | 9.47% | 3.43%
Cc1cc(C2CCN(CCCCNC(=O)c3ccc(NC(=O)c4ccc(Cl)cc4)cc3)CC2)c(C)cc1OC(C)C | -1.59% | -1.19% | -1.68%
Cc1cccc2nc(-c3cccc(-c4ccc(CN5CCN(CCO)CC5)cc4)c3)[nH]c12 | 2.28% | 0.97% | -0.97%
Cc1ccc(C(NC(=O)Cc2ccccc2)c2ccc3cccnc3c2O)cc1 (configuration not stated) | 8.52% | 22.8% | 0.77%
CS(=O)(=O)c1ccc2[nH]c(-c3cc(-c4ccc(OCCN5CCOCC5)cc4)cnc3N)nc2c1 | 6.63% | 6.02% | 4.16%
CCCCCN1CCCC(NS(=O)(=O)c2ccc(C(=O)Nc3ccc(C(F)(F)F)cc3)cc2)C1 (configuration not stated) | 6.19% | 4.12% | 1.89%
CCN(CCCN1CCCCC1)c1cc(C)nc(Nc2cccc(C(F)(F)F)c2)n1 | -5.65% | 2.63% | 11%

Structure (SMILES) | inhibition [1] | inhibition [2] | inhibition [3]
O=C(NCC1CCC(C(=O)NCc2cccc3ccccc23)CC1)c1ccc(O)c(-c2ccc(Cl)c(Cl)c2)c1 (configuration not stated) | 5.23% | 3.37% | 4.73%
CC(C)(CNCc1ccc(F)c(F)c1)c1nc(-c2ccc(Cl)c(O)c2)c(-c2ccncc2)[nH]1 | 2.43% | 0.25% | 0.94%
CCCCCN1CCCCC(NS(=O)(=O)c2ccc(C(=O)Nc3ccc(C(F)(F)F)cc3)cc2)C1 (configuration not stated) | 0.12% | 2.98% | -1.53%
Nc1ncnc2nc(-c3ccc(F)cc3)cc(-c3ccc(NC(=O)c4ccccc4)cc3)c12 | 4.74% | 2.67% | 2.02%
O=C(/C=C/c1ccc(Br)cc1)NCCCCCN1CCC(c2c[nH]c3ccccc23)CC1 | 25.2% | 17.3% | 12.7%
COc1cc(C=C(C2=NC(=O)CS2)c2nc3cccnc3n2C)ccc1O | 5.2% | 5.56% | 4.82%
Cc1ccc(C(=O)Nc2cc(S(=O)(=O)N3CCCC3)ccc2OCC(F)(F)F)cc1 | 3.23% | 4.19% | 4.69%
Fc1ccc2[nH]c(-c3ccc(-c4ccc(CN5CCCCC5)cc4)cc3)nc2c1 | 8.66% | 7.06% | 5.34%
CC(C)C[C@H](NC(=O)c1cccc(F)c1)C(=O)N[C@H](/C=N/NC(=O)c1ccccc1)CCc1ccccc1 | -1.39% | 3.32% | 0.18%
O=C(/C=C/c1ccc(Cl)c(Cl)c1)NCCCCCN1CCC(CCNC(=O)/C=C/c2cc(C(F)(F)F)ccc2F)CC1 | -4.09% | -2.42% | 2.28%
O=S(=O)(c1ccc(OC(F)(F)F)cc1)C1CC2CCC(C1)N2S(=O)(=O)c1ccc(Cl)c(C(F)(F)F)c1 (configuration not stated) | 11.6% | 12.9% | 10.4%
O=C(C=Cc1ccc(Cl)c(Cl)c1)NCCCCCN1CCCC(CCCNC(=O)/C=C/c2ccccc2)C1 (configuration not stated) | 3.2% | 3.05% | 3.82%
O=c1ccc2ncc(Cl)c3c2n1CC3CN1CCC(NCc2cc3c(cn2)OCCO3)CC1 (configuration not stated) | 8.8% | 14.5% | 5.05%
COc1ccc2nc(C)cc(Nc3ccc(Oc4ccc5ccccc5c4Cl)c(Cl)c3)c2c1 | 13.7% | 12.6% | 8.39%
O=C(Nc1cc(F)cc(F)c1)N[C@H]1CCN(CCCCCNC(=O)C2CC2c2ccc(Cl)c(Cl)c2)C1 (some centres not stated) | -0.04% | 0.55% | -1.55%
COc1ccc2nccc([C@@H](O)CN3CCC(NCc4cc5cccc(O)c5c(=O)[nH]4)CC3)c2c1 | 13.7% | 31.5% | 1.42%
FC(F)(F)c1ccc(CNC2CCN(CC3CCCCC3)CC2)cc1 | 7.89% | 7.71% | 8.5%
Cc1nc(C)c(-c2ccc(Oc3cc(Cl)cc(Cl)c3)cc2)c(O)c1Br | 1.01% | 2.38% | -1.58%
CN(Cc1ccc(NC(=O)NC2CCN(C(=O)/C=C/c3ccc(Cl)c(Cl)c3)CC2)cc1)C1CCOCC1 | 1.63% | -3.08% | 3.44%
CCOC(=O)c1cc(C(=O)NCCCCN2CCC(c3ccc4c(c3OC)CCCC4)CC2)ccc1-c1ccc(C(F)(F)F)cc1 | -2.37% | 4.37% | 1.36%
Cc1cccc(NC(=O)Nc2ccc(I)c(OCCN(C)C)c2)c1C | 15.2% | 9.78% | 10.1%
CCC(C)(C)c1ccc(N2C(N)=NC(N)=NC2(C)C)cc1 | -2.05% | -1.28% | -2.78%
O=C(CCc1c[nH]cn1)Nc1cccc(-c2ccc(-c3nc4ccccc4[nH]3)cc2)c1 | 6.89% | 4.68% | 6.77%
